# Screening data deposited in PubChem by National Center for Advancing Translational Sciences (NCATS).
# Most compounds without a hit are left out; they make up all but 11% or so of the library.
# Vaccinia mCherry – qHTS for Stage-Specific Inhibitors of Vaccinia Orthopoxvirus: mCherry Reporter Primary qHTS | Vaccinia virus mCherry reporter infection, fluorescence | 0.63% of 310,000 active | Potency, µM (doses to about 36.5 µM), inactives show top-dose activity change, negative = inhibition, most hits filed as inhibitors; calls by dose curve; tested in A549 cells; further: on the % scale 0 is the no-effect control and ±100 the full control effect; nearly all actives have a fitted effect of over 35% in size
# Vaccinia Venus – qHTS for Stage-Specific Inhibitors of Vaccinia Orthopoxvirus: Venus Reporter Primary qHTS; Vaccinia virus Venus reporter expression, fluorescence; Potency, µM (top dose mostly 36.5 µM), inactives show at the highest dose activity change, negative = inhibition, hits mostly inhibitors; 0.46% of 330,000 active; calls by dose curve; tested in A549 cells; further: on the % scale 0 is the no-effect control and ±100 the full control effect; nearly all actives have a fitted effect of over 30% in size
# Pf growth 48h – Primary qHTS for delayed death inhibitors of the malarial parasite plastid, 48 hour incubation; 5.9% of 310,000 active; Potency, µM (titrated, usually from 28.7 µM), for the others: at the highest dose activity change, negative = inhibition, usual class: inhibitors; P. falciparum luciferase growth in erythrocytes, 48 h; further: on the % scale 0 is the no-effect control and ±100 the full control effect
#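 Luciferase-expressing parasites in RBCs, 2% Hct / 0.1% parasitemia final; RPMI 1640 + 0.5% Albumax; 37 C, 5% CO2, one generation; luminescence read-out, lower signal = inhibition.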
# NS1 inh – qHTS Assay for Inhibitors of Influenza NS1 Protein Function; Potency, µM (top dose mostly 46.1 µM), for the others: at the highest dose activity, positive = more growth; 0.4% of 270,000 active; AID 2326, 2010; calls by dose curve; further: actives are rising curves; nearly all actives have a fitted effect of over 50% in size
#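 Compounds were scored for reversing the slow growth caused by influenza A NS1 in S. cerevisiae, measured by optical density at 600 nm. Assay medium contained 2% galactose at pH 6.0; NS1-free yeast of the same strain were the positive control.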
# Pf growth 96h – Primary qHTS for delayed death inhibitors of the malarial parasite plastid, 96 hour incubation; P. falciparum luciferase reporter growth, 96 h; Potency, µM (top dose mostly 28.7 µM), without a hit: at the top dose activity change, negative = inhibition, usual class: inhibitors; 6.9% of 320,000 active; AID 504834, 2011; further: on the % scale 0 is the no-effect control and ±100 the full control effect
#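 Infected RBCs, 2% Hct / 0.05% parasitemia final; luciferase-reporter P. falciparum; cpd 96 h, 37 C, 5% CO2; luciferase detection reagent; luminescence.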
# HCV inh – qHTS Assay for Inhibitors of Hepatitis C Virus (HCV); Huh7.5.1 HCVcc-Cre infection, luciferase reporter, 44 h; Potency, µM (top dose mostly 41.8 µM), without a hit: at the top dose activity change, negative = inhibition, most hits filed as inhibitors; 3.4% of 340,000 active; further: on the % scale 0 is the no-effect control and ±100 the full control effect
#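 Cells seeded at 1,000/well and cultured 4 h, then compounds added followed by HCVcc-Cre virus (~0.5 moi). After 44 h further culture, luciferase substrate was added, plates held 15 min at room temperature, and luminescence read for 15 sec.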
# An asterisk follows results filed as active; i = inactive; ? = inconclusive; . = not tested or not shown; [ ] = dose if it differs, or a comment. Unless noted, the call rests on the fitted dose curve; in most records, active means well fitted inhibition curve with a large enough effect; inconclusive means small, poorly fitted or top-dose-only effect, or another doubt; inactive means no such curve, though single readings can be large or run the other way. Potency means the concentration at half of the fitted maximal effect.
SMILES,Vaccinia mCherry,Vaccinia Venus,Pf growth 48h,NS1 inh,Pf growth 96h,HCV inh
Cn1ccnc1CN1CCCCC1C(=O)Nc1ccc(Oc2cccnc2)cc1 (configuration not stated),.,.,?,-1%,13µM*,-7%
COc1ccc(OC)c(-n2nnnc2SCC(=O)NCCc2ccccc2)c1,-16%,-8%,51%,1%,9.3µM*,?
COc1ccc(/C=C2\CCn3c2nc2cc(C(=O)O)ccc2c3=O)cc1O,-10%,-11%,-7%,?,13µM*,13%
Clc1ccc(Oc2nc3ccccc3n3cccc23)cc1,.,-12%,16%,13%,58%,?
O=C(CN1CCN(C(C(=O)Nc2ccc(F)cc2)c2ccccc2)CC1)NC1CC1 (configuration not stated),i,-2%,?,.,15µM*,30%
O=C(Nc1ncn[nH]1)c1ccc(S(=O)(=O)N2CCOCC2)cc1,.,.,9%,3%,19%,12%
CCOc1cccc2sc(Cl)nc12,-7%,-20%,-6%,0%,9%,27%
O=C1CSC(=Nc2ccccc2)N1,-4%,5%,-4%,-4%,-16%,4%
COc1ccc(C(CC(=O)Nc2cc(OC)cc(OC)c2)n2cccc2)cc1 (configuration not stated),-25%,-15%,13µM*,15%,?,?
COc1ccc(Cl)cc1NC(=O)CN(C)C(=O)c1ccc(C)s1,-13%,-5%,6%,.,10%,?
COc1ccc(N(C(=O)/C=C/C(=O)Nc2cc(C)on2)C(C(=O)NC2CCCC2)c2ccccc2C)cc1 (configuration not stated),?,?,9.3µM*,5%,5%,?
Cn1c(SCc2cccc(C#N)c2)nc2ccccc2c1=O,i,-11%,10µM*,-28%,69%,32µM*
C/C(=N/NS(=O)(=O)c1ccc(C(C)C)cc1)c1ccncc1,.,.,-11%,-16%,-27%,-13%
CC1CCCN(CCC(=O)Nc2ccccc2)C1 (configuration not stated),-13%,-7%,40%,4%,65%,8%
C=CCN1CC[C@]23c4c5ccc(O)c4O[C@H]2/C(=N/NC(=O)c2ccccc2)CC[C@@]3(O)[C@H]1C5,i,-8%,.,?,.,-3%
COc1ccccc1CN1CCOc2ccc(CN3CCCCC3CO)cc2C1 (configuration not stated),-24%,-26%,.,.,.,.
CC1CCN(C(=O)c2ccccc2NC(=O)Nc2ccccc2)CC1,-2%,-12%,17%,-10%,0%,16%
O=S(=O)(NCc1csc(-c2cccnc2)n1)c1ccc2c(c1)OCCO2,.,-27%,-3%,0%,2.9µM*,-5%
O=C(Nc1ccccc1)N1CCCN(c2ccc(C(F)(F)F)cc2[N+](=O)[O-])CC1,i,-10%,13µM*,-2%,10µM*,-18%
CC(C)c1ccccc1NC(=O)COc1ccc2c(=O)c(Oc3ccc4ccccc4c3)coc2c1,.,.,-17%,-1%,33%,?
CCOCC(=O)N(CC)Cc1ccccc1,-9%,-5%,21%,2%,-28%,10%
CCOc1ccc(OCC(=O)Nc2nccs2)cc1,-2%,-6%,-60%,-9%,3%,-2%
CCOc1ccc(/C=N/NC(=O)c2ccccc2Cl)cc1CN1CC2CC(C1)c1cccc(=O)n1C2 (configuration not stated),-4%,-14%,8.3µM*,.,-23%,2.5µM*
O=C(/C=C/NNC(=O)c1ccccc1)c1ccc(Br)cc1,-15%,1%,.,-104%,183%,2.2µM*
COc1cc2[nH]c(=O)n(CCC(=O)N3CCN(c4cc(Cl)ccc4C)CC3)c(=O)c2cc1OC,.,.,12µM*,19%,0%,?
SMILES,Vaccinia mCherry,Vaccinia Venus,Pf growth 48h,NS1 inh,Pf growth 96h,HCV inh
Cc1ccc([N+](=O)[O-])cc1-c1[nH]c(-c2ccc(O)c(O)c2)nc1-c1ccccc1,.,.,.,24%,20%,?
CCOCCCNc1nc2ccccc2n2c(CC)nnc12,-18%,-8%,.,.,.,.
O=C(CCCCN1CCCCC1)c1ccc2c(c1)Cc1ccccc1-2,.,.,5.2µM*,.,13%,?
COc1ccc(NC(=O)c2cc(-c3cc(C)ccc3O)n[nH]2)cc1Cl,.,.,2.1µM*,5%,?,?
O=[N+]([O-])c1cnn(-c2nc(-c3ccco3)cc(C(F)(F)F)n2)c1,-10%,1%,-8%,.,12µM*,-24%
O=C(Nc1ncccc1O)c1ccc2c(c1)OCCO2,?,-19%,?,.,?,7%
Cc1c(NC(=O)CN2CCN(C(=O)c3ccco3)CC2)c(=O)n(-c2ccccc2)n1C,-10%,-2%,16%,1%,?,12%
O=C(OCc1nc2ccccc2s1)C1CCN(S(=O)(=O)c2cccs2)CC1,-13%,-7%,102%,-12%,15%,17%
COc1ccc(/C=C/C(=O)c2ccc(C(=O)/C=C/c3ccc(OC)c(OC)c3)cc2)cc1OC,.,.,?,10%,?,4.5µM*
Cc1nonc1OCCNCc1c(C(=O)N2CCCCCCC2)nc2ccc(Cl)cn12,-9%,-3%,3.7µM*,8%,18%,-15%
O=C(Nc1nnc(C2=COCCO2)o1)c1cccc([N+](=O)[O-])c1,-17%,-10%,20%,-8%,11%,18%
Cc1ccc(N2C(=O)C3N=NN(CC(=O)N4N=C(c5ccccc5)CC4c4ccccc4)C3C2=O)cc1 (configuration not stated),-11%,-8%,12µM*,.,-25%,14%
O=C1NC(=O)C(=Cc2ccc(SC3CCCCC3)o2)C(=O)N1,.,.,23%,.,-38%[5.75 µM],14%
COc1cc(OC)cc(C(=O)Nc2cccc(NC(=O)c3ccccc3)c2)c1,-3%,-13%,.,0%,?,10µM*
O=C(Nc1cccc(NC(=O)c2cccs2)c1)c1ccc([N+](=O)[O-])o1,?,?,12µM*,4%,3.3µM*,10µM*
COc1ccc(C(=O)Nc2ccc3[nH]c(-c4cccc(OC)c4)cc(=O)c3c2)cc1,i,-19%,7%,27%,9%,?
COC(=O)CCC(=O)OC1(C)C(=O)C=C2C=C(C3CC3)N(CCc3ccccn3)C=C2C1=O (configuration not stated),-7%,-4%,24%,3%,?,7%
Cc1ccc(NS(=O)(=O)c2ccc3c(c2)NC(=O)CCS3)cc1F,?,-19%,9.3µM*,4%,-20%,-10%
CCCCCCc1ccc(-c2ncc(N)cn2)cc1,.,.,297%,-3%,237%,5.6µM*
COc1ccccc1-c1ccc([C@@H]2C[C@H]3[C@H](CON3C)CN2C(=O)c2ccc(-c3ccccc3)cc2)cc1,-8%,?,.,.,.,.
O=C(CSc1nc(-c2ccc(F)cc2)cc(C(F)(F)F)n1)NCCc1ccccc1,-12%,-7%,.,.,.,.
